The results in this text go back to PubChem BioAssay (NCATS).

Results filed as inconclusive are left out. A number with no mark means an inactive call. Activity calls are given as the source filed them. Calls come from the whole dose curve; as a rule, active = well fitted curve in the direction sought with a large enough effect; inconclusive = small, poorly fitted or top-dose-only effect, or another doubt; inactive = no such curve, though single readings can be large; an effect the other way counts as inactive or inconclusive.

Assay [1] deals with Cytochrome P450 3A7 (Homo sapiens) (UniProt P24462). Kind of assay: Cytochrome P450 family 3 subfamily A member 7 (CYP3A7) small molecule antagonists: luciferase biochemical qHTS assay (AID 1963596). Note: nearly all actives have a fitted effect of over 40% in size. Note: potency is the fitted concentration of half-maximal effect. In outline:
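Compounds were screened in qHTS format for interference with CYP3A7 turnover of a proluciferin substrate. Reactions ran 1 h at room temperature after NADPH regeneration solution was added, then luciferin product was detected by luminescence.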

Assay [2] in a line: Viability qHTS for spleen associated tyrosine kinase inhibitor (SYKi) drug resistant MV4-11 cells (AID 1963824). Note: nearly all actives have a fitted effect of over 35% in size. Note: potency is the fitted concentration of half-maximal effect. The method in brief: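 SYK inhibitor-resistant MV4-11 AML cells, 500 per well, added to predispensed compounds and incubated 72 hr at 37 C, 5% CO2. Viability measured by CellTiter-Glo luminescence after 10 min at room temperature.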
A short description of assay [3]: Cellular viability qHTS for adrenocortical cancer (ACC) cell line SW-13 (AID 1963989).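 For activity (max response): cells grown in serum-free medium with ITS supplement; % is set by controls: 0 for no effect and ±100 for the full control effect.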 Note: nearly all actives have a fitted effect of over 65% in size. Note: potency is the fitted concentration of half-maximal effect. Conditions: SW-13 ACC cells viability, CellTiter-Glo, 48 h; activity (max response): active compounds read low. In outline: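 Viability was read as CellTiter-Glo luminescence after 48 h compound treatment (up to 46 uM final) of SW-13 cells grown serum-free; titration curves were fit with a four-parameter logistic model to give IC50 and efficacy.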

A short description of assay [4]: Cellular viability qHTS for adrenocortical cancer (ACC) cell line NCI-H295R (AID 1963990). Note: nearly all actives have a fitted effect of over 60% in size. Note: potency is the fitted concentration of half-maximal effect. The method in brief: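 CellTiter-Glo ATP luminescence, read 48 h after compound addition, measured viability of NCI-H295R adrenocortical cells grown serum-free with ITS. Final concentrations spanned up to 46 uM. Data normalized to DMSO and doxorubicin, fitted for IC50 and maximal response.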

Assay [5] in a line: Quantitative highthroughput screen to assess conditional lethalithy of NOMO1 cells grown in RPMI1640 with untreated serum (RPMI+s) (AID 1963876).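 Note: 100% = DMSO wells and 0% = empty wells without cells; nearly all actives have a fitted effect of over 35% in size.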 In outline: (§1)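 Each medium arm—HPLM with 10% dialyzed FBS, or RPMI1640 with 5 mM glucose and 10% untreated or dialyzed FBS—was screened against an 11-point, 3-fold compound titration for 48 h at 37 °C, with CellTiter-Glo luminescence as endpoint.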

Assay [6] can be described thus: Quantitative highthroughput screen to assess conditional lethalithy of NOMO1 cells grown in RPMI1640 with dialyzed fetal bovine serum (RPMI+ds) (AID 1963877).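 Note: series mostly up to about 46 µM; 100% = DMSO control wells and 0% = empty wells; nearly all actives have a fitted effect of over 30% in size.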 The method in brief: as §1
Assay [7] is described as follows: Quantitative highthroughput screen to assess conditional lethalithy of NOMO1 cells grown in Human Plasma-Like Medium with dialyzed fetal bovine serum (HPLM+ds) (AID 1963878).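 Note: 100% = DMSO wells and 0% = empty wells on each plate; nearly all actives have a fitted effect of over 35% in size.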 The method in brief:
as §1

Assay [8] in a line: Quantitative highthroughput screen to assess conditional lethalithy of P12 Ichikawa cells grown in Human Plasma-Like Medium with dialyzed fetal bovine serum (HPLM+ds) (AID 1963879). Note: series mostly up to about 46 µM; nearly all actives have a fitted effect of over 35% in size. To be noted: Potency: viability. In outline: as §1
The nature of assay [9]: Quantitative highthroughput screen to assess conditional lethalithy of P12 Ichikawa cells grown in RPMI1640 with dialyzed fetal bovine serum (RPMI+ds) (AID 1963880). Conditions: Potency: P12-Ichikawa viability. The method in brief:
as §1

The nature of assay [10]: Quantitative highthroughput screen to assess conditional lethalithy of P12 Ichikawa cells grown in RPMI1640 with untreated serum (RPMI+s) (AID 1963881). Conditions: Potency: viability. The method in brief: as §1
The nature of assay [11]: Quantitative highthroughput screen to assess conditional lethalithy of SEM cells grown in Human Plasma-Like Medium with dialyzed fetal bovine serum (HPLM+ds) (AID 1963882). The method in brief: as §1
Assay [12] can be described thus: Quantitative highthroughput screen to assess conditional lethalithy of SEM cells grown in RPMI1640 with unreated serum (RPMI+s) (AID 1963883). In outline:
as §1

The nature of assay [13]: Quantitative highthroughput screen to assess conditional lethalithy of SEM cells grown in RPMI1640 with dialyzed fetal bovine serum (RPMI+ds) (AID 1963884). The method in brief: as §1

Sequence of Cytochrome P450 3A7 (Homo sapiens) (P24462 whole entry, looked up): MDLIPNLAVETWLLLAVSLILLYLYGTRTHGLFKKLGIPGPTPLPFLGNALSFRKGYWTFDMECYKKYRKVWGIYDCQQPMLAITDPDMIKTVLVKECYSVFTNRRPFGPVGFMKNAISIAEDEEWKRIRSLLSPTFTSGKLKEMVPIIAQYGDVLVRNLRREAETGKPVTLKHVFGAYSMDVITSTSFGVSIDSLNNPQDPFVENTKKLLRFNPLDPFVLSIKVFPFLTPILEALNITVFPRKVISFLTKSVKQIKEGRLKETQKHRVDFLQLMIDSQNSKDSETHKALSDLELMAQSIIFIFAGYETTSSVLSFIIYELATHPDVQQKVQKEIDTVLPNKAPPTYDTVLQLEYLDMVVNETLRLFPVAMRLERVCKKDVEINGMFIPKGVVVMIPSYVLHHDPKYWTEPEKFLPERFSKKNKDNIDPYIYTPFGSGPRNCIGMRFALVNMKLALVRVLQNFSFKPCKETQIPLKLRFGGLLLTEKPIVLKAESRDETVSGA

Take `CN1Cc2cc(C(=O)N3CCC(C4CCNCC4)CC3)ccc2N[C@@H](CC(=O)O)C1=O`: the Potency result in [1], in assay [2] and in assay [4] was “inactive” throughout. The activity (max response) in assay [3] was 10.2%.
Regarding `CCN(CC)C(=O)C1CN2CCc3cc(OC)c(OC)cc3C2CC1OC(C)=O` (stereo unspecified), the Potency result in [1], in assay [2] and in [4] was “inactive” throughout. Besides, in [3], the activity (max response) is -2.45%.
Regarding `CCCCCCCCCCCCCCCC(=O)O`, the Potency result in [1], in [2] and in assay [4] was “inactive” throughout. For the same molecule, in [3], the activity (max response) is 8.9%.
In the case of `CCN(CC)S(=O)(=O)c1ccc(C(=O)O)cc1`, the Potency entry in [1], in assay [2] and in assay [4] was “inactive” each time. The activity (max response) in assay [3] was -2.24%.
Turning to `O=C(O)c1cc(=O)c2ccccc2o1`, the Potency result in assay [1], in [2] and in assay [4] was “inactive” each time. Also, the activity (max response) in [3] is -0.886%.
Turning to `NC(=O)NC(=O)Cc1ccccc1`, the Potency result in assay [1], in assay [2] and in [4] was “inactive” each time. The activity (max response) in assay [3] is -0.635%.
Turning to `CC(C)=CCC/C(C)=C/CC/C(C)=C/CCC(=O)OC/C=C(\C)CCC=C(C)C`, the Potency entry in [1], in [2] and in assay [4] was “inactive” throughout. In [3], the activity (max response) was 14.2%.
For the molecule `CCOc1cc(NC(C)=O)ccc1C(=O)OC`, the Potency entry in assay [1], in [2] and in assay [4] was “inactive” each time. The activity (max response) in assay [3] was 1.95%.
On to `Cc1nn(Cc2ccccc2Cl)c(C)c1CN(C)CC(O)COc1ccc(Cl)cc1` (stereo unspecified), for which, in [1], the Potency entry is “inactive”. The figures for the Potency in assay [2], in assay [3] and in assay [4] were 7.42 µM (active), 25.1 µM (active) and 17.8 µM (active), respectively.
Regarding `CNCCc1ccccn1`, the Potency entry in assay [1], in [2] and in assay [4] was “inactive” in each case. Further, in [3], the activity (max response) was 13.5%.
Consider `O=c1[nH]c(=O)n([C@H]2C[C@H](O)[C@@H](CO)O2)cc1Br`, for which the Potency entry in [1] and in assay [4] was “inactive” in each case. The Potency in assay [2] was 8.41 µM (active). The activity (max response) in [3] was -6.63%.
Turning to `OC1C(O)C(O)C(O)C(O)C1O` (stereo unspecified), the Potency result in [1], in assay [2] and in assay [4] was “inactive” throughout. In assay [3], the activity (max response) was -3.11%.
As to `CCCN(CCC)CCc1cccc2c1CC(=O)N2`, the Potency result in [1], in assay [2] and in assay [4] was “inactive” each time. Besides, the activity (max response) in [3] is 8.18%.
Regarding `Nc1ncnc2c1ncn2Cc1c(F)cccc1Cl`, the Potency entry in [1], in assay [2] and in [4] was “inactive” each time. The activity (max response) in [3] is 6.36%.
With `C[C@H]1[C@H](NC(=O)/C(=N/OC(C)(C)C(=O)O)c2csc(N)n2)C(=O)N1S(=O)(=O)O` (stereo in doubt), the Potency entry in assay [1], in assay [2] and in [4] was “inactive” throughout. For the same molecule, in assay [3], the activity (max response) is 8.46%.
Take `CC(=O)N(CC(=O)N(C)C)c1ccccc1`: the Potency entry in [1], in assay [2] and in assay [4] was “inactive” in each case. For the same molecule, the activity (max response) in assay [3] was -5.65%.
In the case of `COc1ccc2c(c1)CCCC2=O`, the Potency result in assay [1], in assay [2] and in assay [4] was “inactive” throughout. Also, the activity (max response) in assay [3] is 14.4%.
Turning to `Cc1c(N)cccc1C(F)(F)F`, the Potency result in [1], in assay [2] and in [4] was “inactive” each time. The activity (max response) in [3] is 12.6%.
Take `CC(=O)N(CC(O)CO)c1c(I)c(C(=O)NCC(O)CO)c(I)c(C(=O)NCC(O)CO)c1I` (stereo unspecified): the Potency entry in assay [1], in assay [2] and in assay [4] was “inactive” throughout. In [3], the activity (max response) was 11.9%.
In the case of `CC1CCc2cc(F)cc3c(=O)c(C(=O)O)cn1c23` (stereo unspecified), the Potency entry in assay [1] and in assay [4] was “inactive” throughout. In addition, in assay [2], the Potency is 6.68 µM (active). In addition, the activity (max response) in [3] was 5.01%.
`Cc1ccc(-c2ccccc2C#N)cc1`: the Potency entry in assay [1], in assay [2] and in assay [4] was “inactive” in each case. In addition, in assay [3], the activity (max response) is 12.9%.
Consider `CCCOC(=O)c1ccccc1`, for which the Potency result in [1], in assay [2] and in assay [4] was “inactive” each time. Moreover, the activity (max response) in assay [3] was 11.8%.
As for `CCCCCC(C)N` (stereo unspecified), the Potency entry in assay [1], in [2] and in assay [4] was “inactive” in each case. Moreover, the activity (max response) in assay [3] is 17.9%.
As to `CCOc1ccc(NC(=O)CC(C)O)cc1` (stereo unspecified), the Potency entry in [1], in assay [2] and in [4] was “inactive” throughout. Besides, the activity (max response) in assay [3] was -9.31%.
Take `CCOC(=O)c1cccc(N)c1`: the Potency in assay [1] was 27.5 µM (active). Also, the Potency entry in [2] and in assay [4] was “inactive” throughout. Moreover, in assay [3], the activity (max response) was -1.69%.
With `Cc1cc(=O)n(-c2ccccc2)n1C`, the Potency result in assay [1], in [2] and in assay [4] was “inactive” throughout. In addition, the activity (max response) in [3] was 4.16%.
`C[C@@H]1CCC[C@H](C)N1CCCC(O)(c1ccccc1)c1ccccn1` (stereo partly specified): the Potency result in assay [1], in [2] and in assay [4] was “inactive” throughout. Also, the activity (max response) in [3] was -5.41%.
For `CC(=O)N[C@@H](CS)C(=O)O`, the Potency result in assay [1], in assay [2] and in assay [4] was “inactive” in each case. In addition, in assay [3], the activity (max response) is 15.1%.
Take `O=C(O)C1CCC1`: the Potency entry in assay [1], in assay [2] and in assay [4] was “inactive” each time. Also, the activity (max response) in [3] is 11.6%.
For `O=C(O)CC1CCC(c2ccc(-c3ccc(Nc4ccc(C(F)(F)F)nc4)cn3)cc2)CC1` (stereo unspecified), the Potency entry in [1] and in assay [4] was “inactive” throughout. In addition, the Potency in assay [2] is 18.6 µM (active). The activity (max response) in assay [3] is -23.1%.
In the case of `CC(=O)NC[C@H]1CN(c2ccc(N3CCOCC3)c(F)c2)C(=O)O1`, the Potency result in assay [1], in assay [5], in assay [6], in assay [7], in assay [8] and in assay [9] was “inactive” each time. Moreover, the Potency entry in assay [10], in assay [11], in [12] and in assay [13] was “inactive” each time. In addition, the activity (max response) in assay [3] was 5.63%.
In the case of `NC1CCN(c2cccc(Cl)n2)CC1`, the Potency result in [1], in assay [2] and in assay [4] was “inactive” each time. Moreover, the activity (max response) in [3] was 2.41%.
In the case of `CN1CCN(N)CC1`, the Potency result in assay [1], in assay [2] and in [4] was “inactive” each time.
Turning to `CCCCCOC(=O)Nc1nc(=O)n([C@@H]2O[C@H](C)[C@@H](O)[C@H]2O)cc1F`, the Potency entry in assay [1], in [2] and in assay [4] was “inactive” in each case.
On to `COc1ccc(C(Cl)=C(c2ccc(OC)cc2)c2ccc(OC)cc2)cc1`, for which the Potency entry in [1], in assay [2] and in assay [4] was “inactive” in each case.
As for `CCCCCCCC(=O)OCC(O)CO` (stereo unspecified), the Potency result in assay [1], in [2] and in assay [4] was “inactive” throughout. Also, the activity (max response) in assay [3] was -7.07%.
`CCNC(=O)/C=C/c1cccc(Br)c1`: the Potency result in [1], in assay [2] and in assay [4] was “inactive” each time. Besides, the activity (max response) in [3] was -10.3%.
With `C=CCNC(N)=S`, the Potency result in assay [1], in assay [2] and in [4] was “inactive” throughout. For the same molecule, in assay [3], the activity (max response) is 13%.
